The record followed here is article PMC4336329 (PLoS ONE, 2015).

Each structure is given as a SMILES string. The whole screen tested about 310,000 compounds, of which about 14,000 (4.5%) showed an effect of 50% or more. The effect is printed as a negative number. Only a selection was taken, and strong results are over-represented in it overall.
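Also: peak tail current of the secondary pulse compared with the same well before compound.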

Chain of human ether-à-go-go-related gene (hERG) potassium channel (Q12809 whole entry, looked up): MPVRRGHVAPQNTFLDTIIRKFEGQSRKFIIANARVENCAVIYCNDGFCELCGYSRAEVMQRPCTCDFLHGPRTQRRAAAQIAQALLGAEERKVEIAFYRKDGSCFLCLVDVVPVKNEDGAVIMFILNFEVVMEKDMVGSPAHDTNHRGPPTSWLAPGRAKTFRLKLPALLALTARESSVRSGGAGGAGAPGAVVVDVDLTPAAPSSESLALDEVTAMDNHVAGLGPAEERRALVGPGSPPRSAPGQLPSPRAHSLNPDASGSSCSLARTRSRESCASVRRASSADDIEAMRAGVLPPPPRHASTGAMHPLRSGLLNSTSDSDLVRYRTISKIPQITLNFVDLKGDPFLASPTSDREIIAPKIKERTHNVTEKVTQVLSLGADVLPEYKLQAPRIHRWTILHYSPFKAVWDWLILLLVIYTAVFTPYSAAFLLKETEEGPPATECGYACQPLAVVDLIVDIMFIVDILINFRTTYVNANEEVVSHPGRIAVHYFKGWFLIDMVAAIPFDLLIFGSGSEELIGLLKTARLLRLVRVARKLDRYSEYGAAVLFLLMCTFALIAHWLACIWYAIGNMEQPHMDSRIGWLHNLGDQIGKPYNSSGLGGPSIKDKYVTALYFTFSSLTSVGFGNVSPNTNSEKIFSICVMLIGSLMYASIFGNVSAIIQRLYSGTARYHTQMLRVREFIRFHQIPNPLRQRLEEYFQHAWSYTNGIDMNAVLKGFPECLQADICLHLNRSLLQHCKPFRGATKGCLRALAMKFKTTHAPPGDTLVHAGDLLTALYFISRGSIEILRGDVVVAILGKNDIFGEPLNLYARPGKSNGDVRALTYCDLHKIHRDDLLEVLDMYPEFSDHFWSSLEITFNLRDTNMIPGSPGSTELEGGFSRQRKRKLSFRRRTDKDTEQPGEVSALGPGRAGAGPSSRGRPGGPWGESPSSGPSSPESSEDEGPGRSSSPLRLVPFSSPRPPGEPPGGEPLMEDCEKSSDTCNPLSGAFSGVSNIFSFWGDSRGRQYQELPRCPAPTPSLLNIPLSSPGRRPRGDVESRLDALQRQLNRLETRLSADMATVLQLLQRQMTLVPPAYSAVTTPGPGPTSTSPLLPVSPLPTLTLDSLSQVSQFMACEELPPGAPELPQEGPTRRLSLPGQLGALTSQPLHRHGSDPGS

The test has as its target human ether-à-go-go-related gene (hERG) potassium channel (human, UniProt Q12809). Put plainly: primary screen, population patch clamp on CHO cells stably expressing hERG; higher = less effect of the substance.
On to `CCOC(=O)c1ccc(Oc2coc3cc(O)ccc3c2=O)cc1`, for which the “hERG current change (%, negative = inhibition) at 10uM” value is recorded as 17.6%.
For `O=C(CN1C(=O)CSCC1=O)Nc1ccc2c(c1)OCO2` the value was 16.2%; for `Cc1cccc(NC(=O)C2(C)CC3c4ccccc4C2c2ccccc23)c1` (stereo not shown), 9.5%; for `CCOC(=O)c1cc2c(=O)n3ccccc3nc2n(CC(C)C)c1=NC(=O)c1c(-c2c(F)cccc2Cl)noc1C`, 5.66%.
For `O=C(NCCc1ccccn1)c1nc(Cn2cc(Br)cn2)no1` the value was 11.4%.
Turning to `Cn1c(NCc2ccco2)nc2ccccc21`, the “hERG current change (%, negative = inhibition) at 10uM” value is reported as -10.2%.
For `CN(c1ccccc1)S(=O)(=O)c1cccc(NC(=O)c2ccc(=O)[nH]c2)c1` the value was -11.7%.
With `Cc1nc2ccccc2n1/N=C/c1ccc([N+](=O)[O-])s1`, the “hERG current change (%, negative = inhibition) at 10uM” value was -12.3%.
The value for `COc1ccccc1CNCCc1ccc(F)cc1.O=C(O)C(=O)O` was -33.8%.
The value for `CCNCc1ccc(OCc2ccccc2F)c(OC)c1.Cl` was -11%; that for `O=C(NCCS(=O)(=O)N1CCN(c2ccc(F)cc2)CC1)C12CC3CC(CC(C3)C1)C2` was -10.5%; that for `Cc1ccc(-c2c[n+]3c(n2-c2ccccc2)CCC3)cc1.[Br-]` was -48.9%.
With `O=C(CCc1ccc(F)c(F)c1)NC1CCCN(Cc2ccc(Cl)cc2)C1` (stereo not shown), the “hERG current change (%, negative = inhibition) at 10uM” value is on record as -66%.
The value for `COc1cccc2cc(C(C)N(CCCN3CCOCC3)C(=S)Nc3cccc(C)c3)oc12` (stereo not shown) was 14.8%; that for `Cc1nn(CCO)c2nc(-c3cccs3)cc(C(F)(F)F)c12` was 2.32%; that for `O=C(NCc1ccccc1Cl)C1CCN(S(=O)(=O)c2ccc(F)cc2)CC1` was -45.6%.
The value for `COc1ccc(CC2(CO)CCN(Cc3cnn(-c4ccccc4OC)c3)CC2)cc1` was -64.8%; that for `COc1ccccc1CNC(=O)COC(=O)Cc1cccc(F)c1` was 1.78%.
For `Cc1cccc(NC(=O)CCN2CCN(C)CC2)c1.Cl` the value was 6.48%; for `COc1cc2c(cc1OC)C(c1ccccc1Cl)N(C)CC2` (stereo not shown), 1.73%; for `CCC/C=C(\CCC)C(NS(=O)(=O)c1ccc(C(F)(F)F)cc1)c1ccccc1` (stereo not shown), 15.5%.
Take `Cc1cc(N2C(=O)C(O)=C(C(=O)c3ccco3)C2c2ccc(Cl)cc2)no1` (stereo not shown): the “hERG current change (%, negative = inhibition) at 10uM” value is -6.77%.
For `COc1ccc(N(C(=O)/C=C/c2ccccc2)C2=CC3CCC(C2)N3C)cc1.Cl` (stereo not shown) the value was -74.6%; for `COc1ccccc1-c1ccc(Nc2ccc(C(=O)N3CCOCC3)cc2)nn1`, -20.1%; for `COc1cccc(-n2c(C)n[nH]c2=O)c1`, 14.1%.
The value for `O=C(Nc1c2c(nn1-c1ccc(F)cc1)CS(=O)C2)C12CC3CC(CC(C3)C1)C2` (stereo not shown) was 16.7%; that for `CCn1c(=O)c2sccc2n2c(CCCC(=O)NC3CCN(Cc4ccccc4)CC3)nnc12` was -6.43%.
The value for `CC(=O)N=c1c(C#N)cc2c(=O)n3ccccc3nc2n1CCCOC(C)C` was -13.6%.
On to `COc1ccc(CN(Cc2cccnc2)S(=O)(=O)c2ccc(-n3cnnn3)c(OC)c2)cc1`, for which the “hERG current change (%, negative = inhibition) at 10uM” value is -46.7%.
As for `O=C(Cc1c[nH]c2ccccc12)Nc1nccs1`, the “hERG current change (%, negative = inhibition) at 10uM” value was determined as 0.956%.
For `Cc1ccc(NC(=O)C2CCCN(c3ncnc4c3nc3n4CCCCC3)C2)cc1Cl` (stereo not shown) the value was -6.39%; for `Cc1ccsc1/C=N/NC(=O)c1ccc2nc[nH]c2c1`, -2.67%; for `CC(Oc1ccc(F)cc1)C(=O)N(CCC1=CCCCC1)c1c(N)n(Cc2ccccc2)c(=O)[nH]c1=O` (stereo not shown), -52%.
For `CC(=O)Oc1c(C(=O)c2nnc(C)o2)c(=O)n(Cc2ccccc2)c2ccccc12` the value was 1.56%.
With `O=C(CC1SC(=O)N(Cc2ccc(Cl)cc2)C1=O)Nc1nccs1` (stereo not shown), the “hERG current change (%, negative = inhibition) at 10uM” value was -4.51%.
With `CN(C)c1ccc(/C=N/NC(=O)c2sccc2-n2cccc2)cc1`, the “hERG current change (%, negative = inhibition) at 10uM” value was 12.2%.
The value for `CSc1ccccc1NC(=O)CN1CCN(Cc2ccccc2)CC1` was -66.3%.
As for `COc1ccc(NC(=O)CSc2nc3c(sc4ccccc43)c(=O)n2CCCN2CCCC2)cc1`, the “hERG current change (%, negative = inhibition) at 10uM” value was -30.8%.
Regarding `Nc1nc(CN2CCN(C(=O)c3ccco3)CC2)nc(Nc2cccc(Cl)c2)n1`, the “hERG current change (%, negative = inhibition) at 10uM” value was -78.6%.
For `CCOC(=O)C1CN(S(=O)(=O)c2ccc(OC)cc2)c2cc(S(=O)(=O)CC)ccc2O1` (stereo not shown) the value was -52%.
The value for `O=C(NCCN1CCOCC1)c1ccc2c(c1)ncn2C1CCCC1` was -6.39%; that for `Cc1c(NC(=O)CN2C(=O)c3ccc([N+](=O)[O-])cc3C2=O)c(=O)n(-c2ccccc2)n1C` was 8.89%.
The value for `N#Cc1cccc(C(c2nnnn2CCc2ccccc2)N2CCN(C3CCCCC3)CC2)c1` (stereo not shown) was -61%; that for `CC1(C)Oc2ccc3ccc(=O)oc3c2[C@@H](O)[C@H]1O` was 15.5%; that for `Cc1ccc(OCCCNC2CCCC2)cc1` was -0.454%.
As for `O=C(NCCc1ccccc1)c1ccc2nc3cc(Cl)ccc3c(=O)n2c1`, the “hERG current change (%, negative = inhibition) at 10uM” value turned out to be 14.1%.
